About 10 (0.005%) of roughly 190,000 compounds were called active.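 The calls were made as follows: active = activation factor of 2 or more at 20 µM, relative to plate controls; inactive = the rest.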 Only a sample is shown.
The compounds below were run against Mannose-6-phosphate isomerase (Homo sapiens) (UniProt P34949) (assay: MPI enzyme activity enhancement – biochemical, fluorescence intensity, near-Km mannose 6-phosphate, primary screen (AID 1214)). Settings: purified human PMI, coupled resazurin fluorescence, 20 min; at 20 µM; hits give high values; 1 = vehicle control, 0 substrate-free wells.
Chain of Mannose-6-phosphate isomerase (Homo sapiens) (P34949 whole entry, looked up): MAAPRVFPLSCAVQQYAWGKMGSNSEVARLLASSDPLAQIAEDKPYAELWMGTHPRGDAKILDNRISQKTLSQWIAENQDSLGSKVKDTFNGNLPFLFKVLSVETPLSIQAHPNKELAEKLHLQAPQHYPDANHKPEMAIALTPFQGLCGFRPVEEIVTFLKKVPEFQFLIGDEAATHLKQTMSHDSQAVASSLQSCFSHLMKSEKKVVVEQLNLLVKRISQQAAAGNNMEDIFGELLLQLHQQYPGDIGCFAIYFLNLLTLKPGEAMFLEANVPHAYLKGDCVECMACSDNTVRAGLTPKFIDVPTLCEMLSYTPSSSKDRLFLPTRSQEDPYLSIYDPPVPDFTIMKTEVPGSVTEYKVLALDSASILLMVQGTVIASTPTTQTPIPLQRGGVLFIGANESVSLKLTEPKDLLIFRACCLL

Activation factor, inactive:
CC(C)CCN1CCN(C/C=C/c2ccco2)CC1CCO (configuration not stated) 0.8, CCOC(=O)c1ccc(NNC(C)=O)c([N+](=O)[O-])c1 0.9, CC(=O)c1ccc(NC(=S)N(Cc2ccccc2)C(C)C2CC2)cc1 (configuration not stated) 0.8, O=C(CN1CCCC1)N1CCN(c2ccccc2)CC1 0.8, O=C(CC1C(=O)NCCN1Cc1ccc(-c2ccccc2)cc1)NCc1ccncc1 (configuration not stated) 1, CCOc1ccc(-n2c(SCC(=O)NC3CCS(=O)(=O)C3)nnc2-c2cccnc2)cc1 (configuration not stated) 1, O=C(Nc1ccc(N2CCOCC2)cc1)c1ccc2c(c1)OCO2 0.9, CCC1CCCCN1C(=O)CSc1nc(C)cc(C)n1 (configuration not stated) 1, CCCOC(=O)c1ccc(N2C(=O)c3ccccc3C2=O)cc1 1, O=C(CSc1ccc([N+](=O)[O-])cn1)Nc1ccc(N2CCOCC2)c(Cl)c1 1, COc1ccc(-c2cc(C(=O)NCCCn3ccnc3)no2)cc1 1, Cc1cccc(C)c1NC(=S)N(Cc1cccnc1)Cc1ccccc1Cl 0.9, COc1ccc(/C=C/CN2CCCC(C(=O)c3cc(F)ccc3F)C2)cc1 (configuration not stated) 1, O=c1c2sccc2nc(SCc2cc(=O)n3ccccc3n2)n1-c1ccc(Br)cc1 0.9, O=C1CS(=O)CN1c1ccc(Oc2ccccc2)cc1 (configuration not stated) 1, CC(=C/c1ccccc1)/C=N/NC(=O)c1cc(C)oc1C 0.9, CN1C(=O)C(CC(=O)Nc2ccccc2)S/C1=N/c1nccs1 (configuration not stated) 1, CC(/C=C/C1(O)C(C)CC(=O)CC1(C)C)OC1OC(CO)C(O)C(O)C1O (configuration not stated) 0.9, CCN(C(=O)COC(=O)c1ccc(COc2ccc3c(C)cc(=O)oc3c2)cc1)C1CCS(=O)(=O)C1 (configuration not stated) 1, CCOC(=O)c1cc2c(=O)n3ccccc3nc2n(CC(C)C)c1=NC(=O)c1c(-c2c(F)cccc2Cl)noc1C 1, CCOc1ccc2nc(NCCNC(=O)C(C)(C)C)c(C)cc2c1 1, Cc1cccc(N(C(=O)Cc2cccs2)C(C(=O)NCc2ccco2)c2ccncc2)c1 (configuration not stated) 0.9, COc1ccc(Cl)cc1NC(=O)NC(C)C(C)(C)C (configuration not stated) 0.9, CC(C)CCN1CCN(Cc2cn[nH]c2C2CCCCC2)CC1CCO (configuration not stated) 1, Cc1cccc(NC(=O)/C=C/c2ccc3c(c2)OCO3)n1 0.9, CC1=CC(=C(C#N)c2nc3ccccc3s2)C=C(C)N1c1ccc(F)cc1F 0.7, COc1cccc(/C=C/C(=O)Nc2ccc3c(c2)OCCO3)c1 1.1, Cc1c(NC(=S)NCc2ccc(F)cc2)cccc1[N+](=O)[O-] 0.8, Cc1ccc(-c2nn(-c3ccccc3)cc2/C=C/C(=O)Nc2cccc(S(N)(=O)=O)c2)cc1 0.9, COc1ccc(NC(=S)N2CCCC(CO)C2)c(OC)c1 (configuration not stated) 1, COC(=O)c1c(C(=O)OC)c(-c2cccc(C)c2)n2c1CS(=O)C2 (configuration not stated) 0.9, CCOC(=O)C1(O)CC(C)=NN1C(=O)c1cccc(Br)c1 (configuration not stated) 1.1, Cc1ccc(-n2cc(CN(C)Cc3nccn3C)c(-c3cccc(C)c3)n2)cc1 0.8, O=C(CCNC(=O)c1ccc([N+](=O)[O-])cc1)Nc1ccccc1N1CCOCC1 1, CCCC(O)(CCC)C(=O)NN(C(=O)CCl)c1cccc(C)c1 1.1, COC(=O)c1cc(NC(=O)CN2CCN(C(C)=O)CC2)cc(C(=O)OC)c1 0.9, C/C(N)=C(/C#N)C(=O)COC(=O)CNS(=O)(=O)c1ccc(C)cc1 1, CCNC(=O)CC1C(=O)N(c2ccc(F)cc2)C(=O)N1CCc1sccc1C (configuration not stated) 1.1, CCOc1ccc(C(C)=O)cc1CSc1nnc(-c2ccncc2)n1CCOC 1.1, CCOCCCNCc1ccc(OCc2ccc(F)cc2)c(OC)c1 0.9, CCCCc1nnc(NC(=O)CSc2nc(N)cc(=O)[nH]2)s1 0.8, O=C(NCCN1C(=O)S/C(=C\c2cccnc2)C1=O)c1cccc(OC(F)F)c1 0.9, O=C1/C(=C\c2cccnc2)CN(Cc2ccccc2)C/C1=C\c1cccnc1 0.9, Cc1nnc(SC(C(=O)Nc2cc(Cl)cc(Cl)c2)c2ccccc2)[nH]c1=O (configuration not stated) 1, CC(C)CC(=O)NC(=S)NNC(=O)c1cccc([N+](=O)[O-])c1 0.9, CC1CCCCN1C(=S)NCc1ccccc1 (configuration not stated) 0.9, CN(C)S(=O)(=O)c1ccc(NC(=O)N2CCOCC2)cc1 1, Cc1cc(C(=O)COC(=O)CNC(=O)c2ccc(F)cc2)c(C)n1Cc1ccco1 0.9, Cc1ccc2nc(-c3cccnc3)c(NC3CCCC3)n2c1 0.9, CC(C)[C@H](NC(=O)c1ccc(F)cc1)C(=O)OCC(=O)NC(=O)c1cccn1C 0.9, CCOC(=O)C1=C(C)OC(N)=C(C#N)C1c1cncc(-c2ccc(F)cc2)c1 (configuration not stated) 1.1, CCC(C)NC(=O)c1nn(C)c(=O)c2ccccc12 (configuration not stated) 1.1, O=C(CN1C(=O)CC(c2ccccc2)S(=O)(=O)c2ccccc21)NC1CCCC1 (configuration not stated) 1.1, N#Cc1ccc(CSc2nnc3ccccn23)cc1 1, Cc1ccnc(SCC(N)=O)n1 1.1, CCC(C)(C)C1CCC(=NNC(=O)c2ccc(Br)o2)CC1 (configuration not stated) 1, CCOC(=O)/C(=N\Nc1ccccc1[N+](=O)[O-])c1csc(Nc2ccccc2)n1 0.9, COC(=O)C(C)N=Cc1ccccc1 (configuration not stated) 0.9, Cc1onc(C(=O)NN)c1C(=O)N1CCN(C(c2ccccc2)c2ccccc2)CC1 0.9, CCOCCCNC(=O)C(NC(=O)Cc1c[nH]c2ccccc12)c1ccc(OC)cc1 (configuration not stated) 0.9, CC/C(O)=C1\C(=O)CC(C)(C)CC1=NCCc1nc2ccccc2[nH]1 1.1, N#Cc1ccccc1NC(=O)c1cccc(COc2ccc(Cl)cc2Cl)c1 0.9, CCCCc1ccc(NC(=S)NCCCN2CCOCC2)cc1 1, COc1cc(CNCCN(C)C)ccc1OCc1c(F)cccc1Cl 1, O=C(CCNC(=O)Cn1ccc2ccccc2c1=O)NCCC1=CCCCC1 1, Cn1c(=O)c2cc(S(=O)(=O)NCCC(=O)Nc3ccc(F)cc3F)ccc2n(C)c1=O 1, Cc1cccc(C)c1NC(=O)C1(N(C(=O)c2ccccn2)c2ccc(O)cc2)CCCCC1 0.9, Cc1ccc(CN2CCN(Cc3ccccc3-c3ccco3)CC2CCO)o1 (configuration not stated) 0.9, CCOCCCNC(=O)C(NC(=O)c1ccccc1O)c1ccccc1 (configuration not stated) 1.1, O=C(Cc1ccccc1)NNC1CC(=O)N(c2ccc(Br)cc2)C1=O (configuration not stated) 0.9, Cc1ccc(-c2ccc(/C=C(\C#N)C(N)=S)o2)c([N+](=O)[O-])c1 1, Cn1cc(C(=O)NCc2ccccc2F)cn1 1, OC1CSc2nc3ccccc3n2C1 (configuration not stated) 0.9, CCN(C(=O)COC(=O)c1cc(NS(=O)(=O)c2ccc(Cl)c([N+](=O)[O-])c2)ccc1O)C1CCCCC1 0.8, COCCCNC(=O)C1CCC(CNS(=O)(=O)c2ccc(OC)cc2)CC1 (configuration not stated) 1, COc1ccc(N2CCN(C(C)=C3C(=O)c4ccccc4C3=O)CC2)cc1 0.9, COc1ccc(OC)c(-n2c(=S)[nH]c3cc(C(=O)N4CCCCC4)ccc3c2=O)c1 1, Cn1c(CNC(=O)c2ccccc2F)nnc1SCc1ccc(F)cc1 1.2, COc1ccc2c(c1)c(=O)c(C(=O)c1ccc(Cl)cc1)cn2CC(=O)Nc1ccc(F)cc1 1, CC(C)NC(=S)Nc1cccc2cnccc12 1, O=C(N/N=C/c1ccc(Cl)cc1)c1nc2ccc([N+](=O)[O-])cc2c(=O)[nH]1 1, CCCNC(=O)OC[C@H]1O[C@H](CCO/N=C/[C@@H](NS(=O)(=O)c2ccc(C)cc2)[C@H](C)/C=C/CC(=O)OC)C=C[C@@H]1Oc1ccc(OC)cc1 0.9, O=C(Nc1nnc(SCc2ccccc2Cl)s1)c1cccc([N+](=O)[O-])c1 0.9, CSc1ccc(CNCCN2CCOCC2)cc1 1.1, CC(C)(C)NC(=O)NC(=O)COC(=O)Cc1c(F)cccc1Cl 1.2, CCCCCC1CCC(c2nnc(SCC(C)=O)o2)CC1 (configuration not stated) 1, Cc1ccccc1OCCC(=O)OCC(=O)NC(C)c1ccccc1 (configuration not stated) 1, O=C(CSc1cccc[n+]1[O-])c1ccc(-c2ccccc2)cc1 1.2, Cc1cc([N+](=O)[O-])nn1CC(=O)Nc1ccc(Cc2ccncc2)cc1 1, COCCNC(=O)C(OC(=O)c1cccs1)c1ccc(F)cc1 (configuration not stated) 1, Cc1ccc(S(=O)(=O)N2CCN(CC(=O)N/N=C/c3ccc(Br)s3)CC2)cc1 0.9, CN(CC(=O)NCCc1ccccn1)S(=O)(=O)c1ccc(Cl)cc1 0.9, CC1=C(C(=O)Nc2cc(C)ccn2)C(c2cnn(C)c2)C2=C(CC(c3ccccc3)CC2=O)N1 (configuration not stated) 1, O=C(Nc1ccc(CSc2ccccc2)cc1)c1ccc(CN2CCOCC2)cc1 1.1, COc1ccc(Cl)cc1NC(=O)C(C)N1CCc2ccccc21 (configuration not stated) 1.1, Cc1ccn(CC(=O)N2N=C(C(F)F)CC2(O)C(F)F)n1 (configuration not stated) 1.1, N#Cc1c(C(F)(F)F)cc(-c2ccc(Cl)cc2)nc1SCC(=O)O 1

Reference: PubChem BioAssay AID1214 (Sanford-Burnham Center for Chemical Genomics, 2008)
